According to the supplement of paper PMC8975748:
Where a name gives a salt, the structure may show the parent alone. ± gives the standard deviation of the averaged measurements.

Assays:
[1] = system: Saccharomyces cerevisiae BY4741 SeMeCo community; assay: z-score of prototroph abundance vs DMSO median; higher = larger share of this subpopulation than in DMSO controls; settings: 10 µM; 24 h; SM minimal medium; subpopulation (auxotrophy): Prototroph
Outline: (§1)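 Automated confocal microscopy of paraformaldehyde-fixed cells was used to follow a Saccharomyces cerevisiae BY4741 community carrying four plasmids, each restoring one auxotrophy and encoding a distinct fluorescent protein. The community was pre-grown overnight to OD600 1.0, diluted to 0.3, and added at 70 µl to 384-well plates acoustically predosed with library drugs (10 µM final) for 24 h of growth in minimal SM medium. Single-auxotroph fluorescent strains set thresholds and autofluorescence correction, and each subpopulation's abundance was scored as a z-score against the vehicle-well median.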

[2] = system: Saccharomyces cerevisiae BY4741 SeMeCo community; assay: z-score of subpopulation abundance vs DMSO median, subpopulation auxotrophic for M; higher = larger share of this subpopulation than in DMSO controls; settings: 10 µM; 24 h; SM minimal medium; subpopulation (auxotrophy): M
Outline: as §1

[3] = system: Saccharomyces cerevisiae BY4741 SeMeCo community; assay: z-score of subpopulation abundance vs DMSO median, subpopulation auxotrophic for L; higher = larger share of this subpopulation than in DMSO controls; settings: 10 µM; 24 h; SM minimal medium; subpopulation (auxotrophy): L
Outline: as §1

[4] = system: Saccharomyces cerevisiae BY4741 SeMeCo community; assay: z-score of subpopulation abundance vs DMSO median, subpopulation auxotrophic for U; higher = larger share of this subpopulation than in DMSO controls; settings: 10 µM; 24 h; SM minimal medium; subpopulation (auxotrophy): U
Outline: as §1

[5] = system: Saccharomyces cerevisiae BY4741 SeMeCo community; assay: z-score of subpopulation abundance vs DMSO median, subpopulation auxotrophic for H; higher = larger share of this subpopulation than in DMSO controls; settings: 10 µM; 24 h; SM minimal medium; subpopulation (auxotrophy): H
Outline: as §1

[6] = system: Saccharomyces cerevisiae BY4741 SeMeCo community; assay: z-score of subpopulation abundance vs DMSO median, subpopulation auxotrophic for LU; higher = larger share of this subpopulation than in DMSO controls; settings: 10 µM; 24 h; SM minimal medium; subpopulation (auxotrophy): LU
Outline: as §1

[7] = system: Saccharomyces cerevisiae BY4741 SeMeCo community; assay: z-score of subpopulation abundance vs DMSO median, subpopulation auxotrophic for LM; higher = larger share of this subpopulation than in DMSO controls; settings: 10 µM; 24 h; SM minimal medium; subpopulation (auxotrophy): LM
Outline: as §1

[8] = system: Saccharomyces cerevisiae BY4741 SeMeCo community; assay: z-score of subpopulation abundance vs DMSO median, subpopulation auxotrophic for HM; higher = larger share of this subpopulation than in DMSO controls; settings: 10 µM; 24 h; SM minimal medium; subpopulation (auxotrophy): HM
Outline: as §1

[9] = system: Saccharomyces cerevisiae BY4741 SeMeCo community; assay: z-score of subpopulation abundance vs DMSO median, subpopulation auxotrophic for HU; higher = larger share of this subpopulation than in DMSO controls; settings: 10 µM; 24 h; SM minimal medium; subpopulation (auxotrophy): HU
Outline: as §1

[10] = system: Saccharomyces cerevisiae BY4741 SeMeCo community; assay: z-score of subpopulation abundance vs DMSO median, subpopulation auxotrophic for UM; higher = larger share of this subpopulation than in DMSO controls; settings: 10 µM; 24 h; SM minimal medium; subpopulation (auxotrophy): UM
Outline: as §1

[11] = system: Saccharomyces cerevisiae BY4741 SeMeCo community; assay: z-score of subpopulation abundance vs DMSO median, subpopulation auxotrophic for HL; higher = larger share of this subpopulation than in DMSO controls; settings: 10 µM; 24 h; SM minimal medium; subpopulation (auxotrophy): HL
Outline: as §1

[12] = system: Saccharomyces cerevisiae BY4741 SeMeCo community; assay: z-score of subpopulation abundance vs DMSO median, subpopulation auxotrophic for HLU; higher = larger share of this subpopulation than in DMSO controls; settings: 10 µM; 24 h; SM minimal medium; subpopulation (auxotrophy): HLU
Outline: as §1

[13] = system: Saccharomyces cerevisiae BY4741 SeMeCo community; assay: z-score of subpopulation abundance vs DMSO median, subpopulation auxotrophic for HLM; higher = larger share of this subpopulation than in DMSO controls; settings: 10 µM; 24 h; SM minimal medium; subpopulation (auxotrophy): HLM
Outline: as §1

[14] = system: Saccharomyces cerevisiae BY4741 SeMeCo community; assay: z-score of subpopulation abundance vs DMSO median, subpopulation auxotrophic for HUM; higher = larger share of this subpopulation than in DMSO controls; settings: 10 µM; 24 h; SM minimal medium; subpopulation (auxotrophy): HUM
Outline: as §1

[15] = system: Saccharomyces cerevisiae BY4741 SeMeCo community; assay: z-score of subpopulation abundance vs DMSO median, subpopulation auxotrophic for HLUM; higher = larger share of this subpopulation than in DMSO controls; settings: 10 µM; 24 h; SM minimal medium; subpopulation (auxotrophy): HLUM
Outline: as §1

[16] = system: Saccharomyces cerevisiae BY4741 SeMeCo community; assay: z-score of subpopulation abundance vs DMSO median, subpopulation auxotrophic for LUM; higher = larger share of this subpopulation than in DMSO controls; settings: 10 µM; 24 h; SM minimal medium; subpopulation (auxotrophy): LUM
Outline: as §1

[17] = system: Saccharomyces cerevisiae BY4741 SeMeCo community; assay: mean cell size (pixel area) (pixels); higher = larger cells; settings: 10 µM; 24 h; SM minimal medium
Outline: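 A Saccharomyces cerevisiae BY4741 community carrying four plasmids, each with a fluorescent marker and each complementing one auxotrophy, was exposed for 24 h to drug at a final 10 µM in SM medium in acoustically predosed 384-well plates. The overnight preculture (OD600 = 1.0) was diluted to OD600 = 0.3 before 70 µl was added per well. Cells were then fixed with paraformaldehyde, imaged by automated confocal microscopy and analysed in Harmony to derive mean cell pixel area per well, averaged over 3 replicates. Same SeMeCo high-content imaging drug screen: Selleck FDA-approved drugs at 10 µM, 24 h in SM medium, 384-well plates, 3 replicates.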

Row | Compound | z-score of prototroph abundance [1] | z-score of subpopulation abundance [2] | z-score of subpopulation abundance [3] | z-score of subpopulation abundance [4] | z-score of subpopulation abundance [5] | z-score of subpopulation abundance [6] | z-score of subpopulation abundance [7] | z-score of subpopulation abundance [8] | z-score of subpopulation abundance [9] | z-score of subpopulation abundance [10] | z-score of subpopulation abundance [11] | z-score of subpopulation abundance [12] | z-score of subpopulation abundance [13] | z-score of subpopulation abundance [14] | z-score of subpopulation abundance [15] | z-score of subpopulation abundance [16] | mean cell size [17]
1 | CC1=C(C(=O)O)N2C(=O)[C@@H](NC(=O)[C@H](N)C3=CCC=CC3)[C@H]2SC1 [Cephradine monohydrate] | 0.03 | -0.02 | -0.33 | 1.31 | -0.1 | 0.27 | -0.77 | -0.39 | 0.11 | 0.58 | -0.62 | -0.12 | 0.11 | -0.61 | 0.01 |  | 
2 | CCC(=O)Oc1ccc2c(c1)CCC1C2CCC2(C)C(OC(=O)CC)CCC12 (stereo not drawn) [Estradiol dipropionate(17-Beta-Estradiol-3,17-Dipropionate)] | 0.27 | 0.21 | -1.37 | 0.61 | -1.21 | -0.67 | -0.31 |  | 0.2 |  | -0.96 | -0.61 | -0.83 | -0.16 |  | -0.6 | 
3 | Cc1cc(NS(=O)(=O)c2ccc(N)cc2)no1 [Sulfamethoxazole sodium] | -0.28 | 0.79 | -0.95 | 0.7 | -0.82 | 0.09 | -1.48 | -0.51 | 0.96 |  | -1.13 | -1.18 | -0.73 | 1.03 | -0.74 | -0.34 | 
4 | Cc1onc(-c2ccccc2Cl)c1C(=O)N[C@@H]1C(=O)N2[C@@H]1SC(C)(C)[C@@H]2C(=O)O [Cloxacillin Sodium] | -1.62 | 0.44 | 0.15 | 0.9 | -0.29 | 0.4 | 0.63 | -0.01 | 0.86 | 1.46 |  | 0.44 | 0.97 | 2.07 | 1.38 | 1.65 | 
5 | C[C@H]1c2cccc(O)c2C(O)=C2C(=O)[C@]3(O)C(O)=C(C(N)=O)C(=O)[C@@H](N(C)C)[C@@H]3[C@@H](O)[C@@H]21 [Doxycycline monohydrate] | 0.75 | -0.88 | 0.54 | -0.54 | 0.17 | -0.41 | 0 | -1.15 | -1.42 | -1.13 | -0.19 | -0.54 | 0.18 | -0.92 | 0.42 | 0.2 | 
6 | N/C(=N\N=C\c1ccc(Cl)cc1)N/N=C/c1ccc(Cl)cc1 [Robenidine Hydrochoride] | -8.77 | 9.06 | -1.06 | -2.96 | 5.77 | -2.55 | 5.64 | 11.4 | -0.45 | 6.84 | 6.84 | 0.81 | 10.4 | 11.9 |  | 7.91 | 
7 | O=C(Nc1cc(Cl)cc(Cl)c1O)c1c(O)c(Cl)cc(Cl)c1Cl [Oxyclozanide] | 2.11 | -2.38 | -0.21 | -0.91 | -2.53 | -0.32 |  | -2.11 | -1.36 | -1.83 | 1.03 | -0.55 | 0.96 |  | 2.05 | -0.27 | 12.2 ± 0.31
8 | C#C[C@]1(O)CC[C@H]2[C@@H]3CCc4cc(OC)ccc4[C@H]3CC[C@@]21C [Mestranol] | 0.82 | -1.19 | 0.33 | -0.41 | -0.4 | -0.19 | -0.14 | -0.5 |  | -0.68 |  | -0.61 | -0.48 |  | 0.02 |  | 12.4 ± 0.25
9 | CN(Cc1cnc2nc(N)nc(N)c2n1)c1ccc(C(=O)N[C@@H](CCC(=O)O)C(=O)O)cc1 [Methotrexate] | -1.88 | -4.24 | -0.82 | -2.91 | 8.39 | -1.77 | 1.07 | 6.94 | 1.71 |  | 6.68 | 4.61 | 8.99 |  |  | 0.73 | 15.5 ± 0.33
10 | COc1cnc(NS(=O)(=O)c2ccc(N)cc2)nc1 [Sulfameter] | 0 | 0.05 | -0.37 | 0.75 | -0.43 | 1.19 | -0.51 | 0.07 | -0.1 | 0.21 | -0.38 | -0.26 | 0.42 |  | -0.07 | 0.64 | 12.53 ± 0.07
11 | Cc1onc(-c2ccccc2)c1C(=O)N[C@@H]1C(=O)N2[C@@H]1SC(C)(C)[C@@H]2C(=O)O [Oxacillin sodium monohydrate] | -0.42 | 0.02 | 0.52 | 0.36 | -0.05 | 0.83 | 0.23 |  | 0.32 | 0.41 | 0.94 | 0.2 | -0.54 |  | 0.03 |  | 12.04 ± 0.12
12 | CN(C)CCc1c[nH]c2ccc(Cn3cncn3)cc12 [Rizatriptan Benzoate] | 0.05 | -0.1 | 0.9 | -0.69 | 0.25 | 0.31 | 1.18 | 0.65 | -0.96 | -1.14 | 0.75 | 0.78 | 0.35 |  | 0.89 | -0.44 | 12.63 ± 0.099
13 | CN[C@@H]1[C@H](O[C@H]2[C@H](O[C@H]3[C@H](O)[C@@H](O)[C@H](NC(=N)N)[C@@H](O)[C@@H]3NC(=N)N)O[C@@H](C)[C@]2(O)CO)O[C@@H](CO)[C@H](O)[C@H]1O [Dihydrostreptomycin sulfate] | 0.5 | -0.56 | 0.01 | 0.78 | -0.62 | -0.74 |  | -0.91 | -0.87 |  | -0.83 | -1 | 0.47 | -0.82 |  | -0.71 | 
